High-throughput results (PubChem)
12-LOX inh: Primary qHTS assay for inhibitors of human arachidonate 12S-lipoxygenase (ALOX12): Round 2; Polyunsaturated fatty acid lipoxygenase ALOX12 (Homo sapiens), P18054; purified 12hLO, xylenol orange hydroperoxide absorbance; Potency, µM (highest dose often 108 µM), for inactives: top-dose activity change, negative = inhibition, actives largely listed as inhibitors; 580,000 tested, 1.1% active; AID 1671190, 2021
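Purified human 12hLO (150 nM final) in 25 mM Hepes, 0.01% Triton X-100, pH 7.0 was preincubated 15 min at room temperature with compound. Then 40 uM arachidonic acid was added, 30 min. Hydroperoxide was read by Fe-XO absorbance ratio 573/405 nm.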
PLK1 PBD block: qHTS for Inhibitors of PLK1-PDB (polo-like kinase 1 - polo-box domain): Primary Screen. Serine/threonine-protein kinase PLK1 (Homo sapiens), P53350. Plk1 PBD binding of FITC phosphopeptide, fluorescence polarization. Potency, µM, for the others: max response, negative = inhibition, most hits filed as inhibitors. 360,000 tested, 2.8% active; note: series mostly up to about 57 µM; nearly all actives have a fitted effect of over 65% in size
Target sequence (P53350 whole entry, looked up, the tested form may be a part): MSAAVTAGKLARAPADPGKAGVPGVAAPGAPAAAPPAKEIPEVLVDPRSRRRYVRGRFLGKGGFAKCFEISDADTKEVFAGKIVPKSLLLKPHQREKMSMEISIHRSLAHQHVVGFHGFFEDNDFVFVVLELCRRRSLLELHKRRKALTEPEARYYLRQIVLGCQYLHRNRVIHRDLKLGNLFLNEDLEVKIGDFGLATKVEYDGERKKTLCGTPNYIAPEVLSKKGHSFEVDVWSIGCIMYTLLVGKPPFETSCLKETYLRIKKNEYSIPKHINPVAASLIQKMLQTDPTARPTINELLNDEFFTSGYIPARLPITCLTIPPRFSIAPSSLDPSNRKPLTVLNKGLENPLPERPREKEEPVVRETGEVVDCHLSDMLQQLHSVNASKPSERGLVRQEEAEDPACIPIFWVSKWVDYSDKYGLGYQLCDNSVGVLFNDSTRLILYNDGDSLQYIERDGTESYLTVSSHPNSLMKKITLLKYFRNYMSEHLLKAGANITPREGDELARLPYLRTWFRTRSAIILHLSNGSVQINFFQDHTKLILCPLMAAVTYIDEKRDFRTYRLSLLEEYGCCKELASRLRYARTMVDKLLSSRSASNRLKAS
GCN5L2 inh: qHTS Assay for Inhibitors of GCN5L2; GCN5L2 HAT assay, ThioGlo1 CoA-SH fluorescence; Potency, µM (doses to about 58.9 µM), without a hit: at the top dose activity change, negative = inhibition, actives largely listed as inhibitors; 390,000 tested, 0.21% active; AID 504327, 2011
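Free CoA generated was detected with ThioGlo1 (50uM) fluorescence at Ex340nm/Em540nm, read immediately and after 20 min at room temperature. Enzyme, 20 nM in HEPES pH 7.5 buffer, saw compounds 15 min before adding 75uM H3(1-25) peptide and 70uM acetyl-CoA.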
VDR inh: Inhibitors of the vitamin D receptor (VDR): qHTS. Vitamin D3 receptor (Homo sapiens), P11473. 400,000 tested, 0.93% active. VDR-SRC2-3 peptide fluorescence polarization, 2 h. Potency, µM, for the others: max response, negative = inhibition, actives largely listed as inhibitors
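FP read-out; VDR + SRC2-3 coactivator peptide; 23 nl compound by pintool; 2 h RT incubation; reagents held at 4 deg C, protected from light.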
An asterisk follows results filed as active; [ ] = dose if it differs, or a comment. A selection: hits, their analogues and other compounds. The true share with any hit is near 3%. Calls come from the whole dose curve; as a rule, active = well fitted curve in the direction sought with a large enough effect; inconclusive = small, poorly fitted or top-dose-only effect, or another doubt; inactive = no such curve, though single readings can be large; an effect the other way counts as inactive or inconclusive. % is set by controls: 0 for no effect and ±100 for the full control effect; potency is the fitted concentration of half-maximal effect.

O=C(c1ccco1)N1CCC[C@@]2(CCN(c3cccc(-c4ccccc4)c3)C2)C1 was read as 12-LOX inh -28%[57.4 µM], GCN5L2 inh -6% and VDR inh 28µM*.
Cc1ccc(COc2cccc(C3C4=C(CCCC4=O)OC4=C3C(=O)CCC4)c2)cc1 was read as 12-LOX inh 1%.
`Cc1cnc(NC(=O)COc2ccccc2)s1` gave 12-LOX inh -23%, PLK1 PBD block 30µM*, GCN5L2 inh -7% and VDR inh -1%.
C(=N\N=C(c1ccccc1)c1ccccc1)/c1ccncc1 was read as 12-LOX inh -15%.
`O=C(NCCc1ccccc1)C12CC3CC(CC(C3)C1)C2` gave 12-LOX inh -23%.
For COc1ccc(Nc2nccc3c(=O)cc(N4CCOCC4)oc23)cn1 the results were 12-LOX inh 25µM*.
CC(C)CC(NC(=O)OCc1ccccc1)C(=O)NC(Cc1ccccc1)C(=O)CCl (stereo not drawn) was read as 12-LOX inh -30%, PLK1 PBD block -12% and VDR inh 71µM*.
For CN(C)C(=O)c1ccc(-c2nccc(N(C)Cc3ccco3)n2)cc1 the results were 12-LOX inh inconclusive, GCN5L2 inh -7% and VDR inh inconclusive.
COc1ccc(Cl)cc1NC(=O)c1cc(=O)c2cc(C)ccc2o1 was read as 12-LOX inh 3%.
For COc1ccc(C)cc1Nc1n[n+](-c2ccccc2)c(-c2c(OC)ccc3ccccc23)s1 the results were 12-LOX inh inconclusive, PLK1 PBD block -19%, GCN5L2 inh -1% and VDR inh -27%.
COc1ccc2c(-c3ccccc3)cc(=S)[nH]c2c1 was read as 12-LOX inh inconclusive, PLK1 PBD block inconclusive, GCN5L2 inh -12% and VDR inh inconclusive.
`COc1ccc(/C(O)=C2\C(=O)C(=O)NC2c2ccc(Cl)cc2)cc1F` (stereo not drawn) gave 12-LOX inh 11µM*.
Screening COc1ccc(C(=O)N2CCCC(CNC(=O)c3ccccc3Cl)C2)o1 (stereo not drawn) returned 12-LOX inh 0%, PLK1 PBD block 3%, GCN5L2 inh inconclusive and VDR inh inconclusive.
Screening C#CCNC(=O)NCc1ccc(C(=O)NC)cc1 returned 12-LOX inh 8%.
CCNC(=S)Nc1ccc2cn[nH]c2c1 was read as 12-LOX inh 1%, PLK1 PBD block 24µM*, GCN5L2 inh 4% and VDR inh 2%.
COc1ccc(C(=O)Nc2nc3c(s2)C[C@@H]2[C@](C)(CO)[C@H](O)CC[C@@]2(C)[C@@H]3CC(=O)N2CCOCC2)cc1 was read as 12-LOX inh 89µM*.
For O=C(OCC(=O)N1CCOCC1)c1ccccc1-c1nc2ccccc2s1 the results were 12-LOX inh -13%.
For O=CN1Cc2nc3ccccc3n2-c2cc(Br)ccc21 the results were 12-LOX inh -6%.
Screening C=CS(=O)(=O)c1sc(Cl)c(N2CCOCC2)c1[N+](=O)[O-] returned 12-LOX inh inconclusive, PLK1 PBD block 0.53µM*, GCN5L2 inh inconclusive and VDR inh inconclusive.
COc1cc(C)c(C)cc1S(=O)(=O)n1c(C)nc2ccccc21 was read as 12-LOX inh inconclusive, PLK1 PBD block 27µM*, GCN5L2 inh -8% and VDR inh -22%.
For S=C(c1c[nH]c2ccccc12)N1CCOCC1 the results were 12-LOX inh -20%, PLK1 PBD block 15µM*, GCN5L2 inh -6% and VDR inh -1%.
`CCCCC[C@H](O)/C=C/[C@@H]1[C@@H](C/C=C\CCCC(=O)OC)[C@@H](O)C[C@H]1O` gave PLK1 PBD block -15%, GCN5L2 inh -6% and VDR inh -14%.
For CC(C(=O)NCc1ccccc1F)n1nc(-c2ccccc2)c2ccccc21 (stereo not drawn) the results were 12-LOX inh -11%.
Screening COCCN(CC(=O)NCC1CCCO1)C(=O)CCC(=O)Nc1ccccn1 (stereo not drawn) returned 12-LOX inh 1%, PLK1 PBD block 4.7µM*, GCN5L2 inh -7% and VDR inh 35µM*.
Screening COc1ccc(NC(=O)c2cc3ccccc3o2)cc1OC returned 12-LOX inh -5%, PLK1 PBD block 24µM*, GCN5L2 inh -16% and VDR inh inconclusive.
For COc1ccccc1CC(=O)N1CCN(c2cccc(C(F)(F)F)c2)CC1 the results were 12-LOX inh inconclusive, PLK1 PBD block -14%, GCN5L2 inh -1% and VDR inh -16%.
Cc1[nH]n(-c2ccccc2)c(=S)c1C=NCCCN=Cc1c(C)[nH]n(-c2ccccc2)c1=S was read as 12-LOX inh 11µM*, PLK1 PBD block 17µM*, GCN5L2 inh 18µM* and VDR inh inconclusive.
Screening O=C(/C=C/c1ccccc1Cl)c1ccccc(=O)c1O returned 12-LOX inh inconclusive, PLK1 PBD block 27µM*, GCN5L2 inh -17% and VDR inh 28µM*.
O=C(c1cc(F)cc(F)c1)N1CCOc2ccccc21 was read as 12-LOX inh 8%.
COC(=O)C(C)N1C(=O)S/C(=C\c2ccc(-c3ccc(C(=O)O)cc3C)o2)C1=O (stereo not drawn) was read as 12-LOX inh inconclusive, PLK1 PBD block 30µM*, GCN5L2 inh -4% and VDR inh 22µM*.
For N#C/C(=N\Nc1ccc(S(=O)(=O)N2CCCCC2)cc1)C(N)=S the results were 12-LOX inh 50µM*, PLK1 PBD block inconclusive, GCN5L2 inh -15% and VDR inh inconclusive.
Screening CCN(CC)CCCOc1nc(C)nc2c1oc1ccccc12 returned 12-LOX inh inconclusive, PLK1 PBD block -2%, GCN5L2 inh -7% and VDR inh -17%.
CC1CCN(C(=O)CN(c2cc(Cl)cc(Cl)c2)S(=O)(=O)c2ccccc2)CC1 was read as 12-LOX inh 6%.
Cc1ccc(CNC(=O)[C@H](Cc2ccccc2)NC(=O)c2cccs2)n1C was read as 12-LOX inh 3%.
For CS(=O)(=O)Nc1ccc(S(=O)(=O)N2CCCC2)cc1 the results were 12-LOX inh -2%, PLK1 PBD block -4%, GCN5L2 inh 3% and VDR inh 7%.
`O=C(Cc1ccc(F)cc1)N1CCC2(CC1)NC(=O)N(c1ccccc1Cl)N2` gave 12-LOX inh 1.3µM*.
